# Sampled rows, rich in hits. Any-hit rate of the full collection: about 19%.
# HT1080 IDH1KD tx – toxicity to HT-1080 IDH1 knockdown cells (counter line) | HT-1080 IDH1 knockdown viability, ATP luminescence, 48 h | Potency, µM (titrated, usually from 46.1 µM), without a hit: top-dose activity, negative = toxicity, usual class: cytotoxic | 360,000 compounds, 2% hits;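 further: potency means the concentration at half of the fitted maximal effect; 0% = DMSO wells and -100% = cell-free medium wells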
#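 CellTiter-Glo luminescence after 48 h compound exposure at 37 degrees C of IDH1-knockdown HT-1080 cells in 5% FBS RPMI. %Activity scaled between DMSO wells and cell-free media wells, with curves fitted and assigned curve classes.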
# DT40 TDP1 no CPT – qHTS for Inhibitors of human tyrosyl-DNA phosphodiesterase 1 (TDP1): qHTS in cells in absence of CPT; Potency, µM (series often up to 46.2 µM), for the others: at the highest dose activity change, negative = growth inhibition, actives largely listed as inhibitors; 420,000 compounds, 15% hits; DT40 Tdp1-/- hTDP1 cells, no CPT, ATP luminescence, 48 h; AID 686978, 2013; further: potency means the concentration at half of the fitted maximal effect; nearly all actives have a fitted effect of over 55% in size
#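 A cellular qHTS used chicken DT40 cells lacking endogenous Tdp1 but carrying stably transfected human TDP1. Compounds were applied without camptothecin, and cell growth kinetics were judged by ATP-dependent luminescence after ≥48 hr.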
# HT1080-NT tox – kills 2HG-producing HT-1080-NT fibrosarcoma cells; 360,000 compounds, 1.6% hits; Potency, µM (top dose mostly 46.1 µM), for inactives: at the highest dose activity, negative = less viability, hits mostly cytotoxic; HT-1080-NT fibrosarcoma viability, CellTiter-Glo ATP luminescence, 48 h;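 further: NT is the 2HG producing partner of a matched IDH1 knockdown line; potency means the concentration at half of the fitted maximal effect; 0% = DMSO-treated cells and -100% = media-only wells without cells; nearly all actives have a fitted effect of over 55% in size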
#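 750 cells/well, RPMI + 5% FBS; 2 h settle, compound pin-transfer, 48 h at 37 degrees C. CellTiter-Glo 10 min RT, luminescence. Normalized to DMSO and media-only wells.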
# IL1B secr inh – inhibitors of inflammasome signaling (IL-1 beta secretion) | THP-1 LPS/ATP IL-1B secretion, AlphaLISA, 16 h; active compounds read low | activity change, % at 57.5 µM | 360,000 compounds, 4.7% hits; in the data active means activity change below about -50%; inconclusive means mostly about -30% to -49%
#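 Secreted IL-1B measured by AlphaLISA bead assay after 16 h compound exposure of THP-1 cells; compounds (final up to 57.5 uM) added 1 h before LPS (250 ng/mL) and ATP (1.25 mM) stimulation; lower signal means less secretion.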
# ELG1 DNA repair – ELG1-dependent DNA repair inhibition. AID 504467. HEK293T ELG1-luciferase reporter, luminescence, 16 h; DNA damage induced by 5-fluorouridine. 330,000 compounds, 2.3% hits. Potency, µM (titrated, usually from 46.1 µM), inactives show at the highest dose activity change, negative = inhibition, most hits filed as inhibitors; further: potency means the concentration at half of the fitted maximal effect; nearly all actives have a fitted effect of over 55% in size
#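 Quantitative HTS, concentration-response format. 2,000 cells/well co-treated with 5-fluorouridine and compound, 16 hr in 5% CO2 at 37 °C; ONE-Glo luminescence read after 30 min.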
# DT40 TDP1 CPT – DT40-hTDP1 cell growth loss with CPT; chicken DT40 Tdp1-/-;hTDP1 cells + 20 nM CPT, ATP luminescence, 48 h; Potency, µM (doses to about 46.2 µM), without a hit: at the top dose activity change, negative = growth inhibition, hits mostly inhibitors; 420,000 compounds, 12% hits; AID 686979; further: potency means the concentration at half of the fitted maximal effect; nearly all actives have a fitted effect of over 55% in size
#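 Chicken DT40 Tdp1-/- cells complemented with human TDP1, 400 cells/well, exposed to compounds plus 20 nM camptothecin for at least 48 h at 37 C; viability read as ATP content by CellTiter-Glo luminescence.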
# The depositor's hits bear a star; i = inactive; ? = inconclusive; . = no result shown; ! = not confirmed by another sample; [ ] = remark or other dose. Unless noted, the call rests on the fitted dose curve; in most records, active means well fitted curve in the direction sought with a large enough effect; inconclusive means small, poorly fitted or top-dose-only effect, or another doubt; inactive means no such curve, though single readings can be large; an effect the other way counts as inactive or inconclusive. Unless noted, on the % scale 0 is the no-effect control and ±100 the full control effect.
SMILES,HT1080 IDH1KD tx,DT40 TDP1 no CPT,HT1080-NT tox,IL1B secr inh,ELG1 DNA repair,DT40 TDP1 CPT
CCC1=C(OC(=O)N(CC)CC)N2C(=O)OC(=NCCc3c[nH]c4ccccc34)[C@]2(Cc2ccccc2)[C@H]2C1=CC[C@H]1C(=O)N(C)C(=O)[C@H]12,-7.0%,?,-27.5%,-52.5*,-5.1%,?
COC(=O)C1CCCCN1Cc1ccc2c(c1)CN(C(=O)c1csc(-c3cccs3)n1)CCO2 (stereo unspecified),.,?,.,.,.,-3.5%[9.04 µM]
CC(=O)c1cccc(NC(=O)c2cc3nc(-c4ccc(Br)cc4)cc(C(F)(F)F)n3n2)c1,.,6.51µM*,.,.,.,6.51µM*
CC(C)Cn1c2nc3ccccc3nc2c2c(=O)n(CCN3CCOCC3)cnc21,-6.1%,?,-1.2%,-55.6*,?,?
CN(C)CCNC(=O)c1cccc(-c2cnc3c(NC=O)cc(-c4ccc(C(=O)N5CCOCC5)cc4)cn23)c1,0.6%,11.8%,16.8%,-5.1,.,-1.2%
Cc1nc2c(sc3nc(N4CCOCC4)c4c(c32)CC(C)(C)OC4)c(-c2ccc(Cl)cc2)c1C(=O)O,-21.0%,?,-2.2%,-1.3,?,?
Fc1ccc(CN2C3=NCCCN3c3ccccc32)cc1,0.9%,?,0.0%,-18.1,-16.0%,?
COc1ccc(Cl)cc1NC(=O)c1cnccn1,-1.2%,-27.1%,2.1%,12.7,-4.0%,10.7%
Cc1ccc(CNC(=O)C2CC(c3ccc(C(F)(F)F)cc3)=NO2)o1 (stereo unspecified),2.6%,7.31µM*,9.9%,-2.7,2.6%,11.6µM*
COCCNc1nnc(SCC(=O)Nc2sc3c(c2C(=O)c2ccccc2)CCCC3)s1,-24.0%,?,-24.8%,?,?,20.6µM*
CCCNC(=O)NC(=O)COC(=O)c1ccc(S(=O)(=O)N(C)c2ccccc2OC)cc1,-18.0%,20.6µM*,-10.0%,27.1,-19.8%,29.1µM*
CCCCN(CC(O)COc1cccc(C)c1)CC(O)COc1cccc(C)c1 (stereo unspecified),18.4µM*,23.1µM*,20.6µM*,-99.6*,-26.7%,?
Cc1nn(-c2ccccc2)c2nc(C3CC3)cc(C(=O)Nc3ccccc3F)c12,.,5.8µM*,.,.,.,7.31µM*
COc1ccc(C(=O)Nc2nc3ccccc3n2CCOc2ccc(Cl)cc2)cc1,.,13µM*,.,.,.,?
Cc1cccc(S(=O)(=O)NC(=O)C2(C)CCN2C(=O)Cc2ccccc2)c1 (stereo unspecified),9.1%,-12.6%,?,3.2,.,-0.2%
COc1ccc(CC(=O)NCC2CCCN(Cc3ccccc3Cl)C2)cc1 (stereo unspecified),2.9%,-26.3%,6.8%,9.2,0.5%,-27.5%
C=CC[C@@H](CC(=O)NCCO)C(=O)NCCOC(=O)[C@@H](CC=C)Cc1ccc(F)cc1,-0.5%,-9.7%,-1.4%,27.0,-4.7%,-11.2%
C[C@H](NC(=O)c1[nH]cnc1C(=O)Nc1ccccc1F)c1ccccc1,-6.8%,16.4µM*,-14.1%,29.6,.,?
COc1cc(/C=N/NC(=O)c2c(C)nc3ccc(Cl)cn23)cc(OC)c1OC,?,?,-7.4%,190.3,?,?
COc1ccc(-c2csc(C(O)c3ccc(F)c(F)c3)n2)cc1 (stereo unspecified),?,13µM*,-17.5%,6.0,.,18.4µM*
CCC(C(=O)NCc1cccc(C)c1)n1nc(C)c2c(C)n(-c3ccccc3)nc2c1=O (stereo unspecified),-4.1%,?,-8.4%,2.9,-15.9%,?
O=C(NC(=S)NC1C2CC3CC(C2)CC1C3)C12CC3CC(CC(C3)C1)C2 (stereo unspecified),0.7%,14.6µM*,14.0%,-7.3,20.1%,?
CCCCC1(COC(=O)CCC(=O)O)C(=O)N(c2ccccc2)N(c2ccccc2)C1=O,5.0%,?,-7.9%,-3.7,3.8%,0.0023µM*!
COc1ccc(CNC(=O)C(=O)c2cn(CC(=O)N3CCCC3)c3ccccc23)cc1,-14.7%,-8.7%,-2.6%,0.0,?,-4.6%
COc1ccc(CCN2C(=O)c3[nH]nc(-c4ccccc4O)c3C2c2ccc(OC)c(OC)c2)cc1 (stereo unspecified),.,?,.,.,.,-118.9%
SMILES,HT1080 IDH1KD tx,DT40 TDP1 no CPT,HT1080-NT tox,IL1B secr inh,ELG1 DNA repair,DT40 TDP1 CPT
CC(C)NC(=O)Cn1cc(C(=O)C(=O)N2CCOCC2)c2ccccc21,15.8%,-0.8%,4.9%,i,1.7%,-5.7%
O=C(OCC1CCCO1)c1ccc2c(c1)N(Cc1cccc(Cl)c1)C(=O)c1ccccc1S2(=O)=O (stereo unspecified),.,-27.1%,.,.,.,?
CCOC(=O)c1cc(-c2csc(COc3ccccc3)n2)on1,8.9%,-15.2%,?,15.8,0.0%,-5.3%
COc1ccc(CN2C(=O)COc3ccccc3C2c2nc3ccccc3[nH]2)cc1 (stereo unspecified),7.2%,-6.2%,8.1%,-11.8,.,-22.0%
CCOC(=O)c1c(NC(=O)CSc2ncccn2)sc2c1CC(C)(C)NC2(C)C,-15.8%,-1.7%,-15.8%,-57.5*,-24.1%,-1.6%
CCc1nc2ccc(C(=O)Nc3cc(-c4ccccc4)ccc3OC)cn2c1N(C)Cc1ccc(Cl)cc1,?,20.6µM*,?,?,.,18.4µM*
O=C(C[C@H]1C/C=C\CC[C@H](Cc2ccc(F)cc2)C(=O)OC[C@@H]2CCCN2C1=O)N[C@H](CO)Cc1ccccc1,-1.2%,?,-0.3%,-13.4,-7.2%,25.9µM*
CCN(CC)CCN1C(=O)C(=O)/C(=C(/O)c2ccc(S(=O)(=O)N3CCOCC3)cc2)C1c1ccc(C(C)(C)C)cc1 (stereo unspecified),8.1%,-4.3%,16.2%,-11.4,7.6%,3.3%
COc1ccccc1NC(=O)Cn1nnc(C(=O)NCc2cccs2)c1N,2.06µM*,0.461µM*,2.31µM*,37.3,-2.1%,0.581µM*
CCC(=O)c1ccc(N2CCN(C(=O)COc3ccc(F)cc3)CC2)c(F)c1,-6.5%,23.1µM*,-2.5%,-7.8,?,20.6µM*
CCOc1ccc2c(c1)C(NC(C)=O)C(=O)N2CCN1CCOCC1 (stereo unspecified),19.6%,14.6µM*,18.1%,8.3,5.8%,?
CCOc1ccccc1NC(=O)N1CCCC(c2nc3c(nnn3Cc3ccc(C)cc3)c(=O)[nH]2)C1 (stereo unspecified),?,?,-22.1%,-0.7,?,29.1µM*
COCCNc1nnc(SCC(=O)NNC(=O)c2ccccc2)s1,4.2%,?,2.4%,-3.6,12.9%,?
COc1ccc(NC(=O)CC2C(=O)N(c3ccc(C)cc3)C(=O)N2C2CCCCC2)cc1 (stereo unspecified),.,-4.7%,.,.,.,5.4%
O=C(c1cc(C2CC2)nc2ccc(Br)cc12)N1N=C(C(F)F)CC1(O)C(F)F (stereo unspecified),-52.6%,16.4µM*,?,?,-4.2%,16.4µM*

# Screening data as filed in PubChem BioAssay.
